# Assay outcomes as filed in PubChem.
# Hits are enriched below; roughly 27% of the tested compounds scored in any of these assays.
# sEH inh: soluble epoxide hydrolase inhibitors, primary screen, biochemical, human sEH; inhibition, % at 2 µM; Bifunctional epoxide hydrolase 2 (Homo sapiens), P34913; recombinant human sEH enzymatic activity assay; actives 0.34% (n = 91,000); in the data active = inhibition above about 80%
# sEH act: soluble epoxide hydrolase activators, primary screen, biochemical, human sEH; actives 0.04% (n = 91,000); Bifunctional epoxide hydrolase 2 (Homo sapiens), P34913; activation, % at 2 µM; purified human sEH enzymatic activity, activator screen; in the data active = activation above about 37%
# CYP2C19 activ: human CYP2C19 activators, primary screen, biochemical, luminescence | 96,000 tested, under 10 active | Cytochrome P450 2C19 (Homo sapiens), P33261 | activation factor at 5 µM | recombinant CYP2C19, luciferin-H EGE luminescence; active compounds read high; 0 = fully inhibited enzyme, 1 = untreated enzyme | AID 1025, 2008;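 active = activation factor of at least 2 at 5 µM in the primary screen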
# CYP2C9 activ: human CYP2C9 activators, primary screen, biochemical, luminescence; Cytochrome P450 2C9 (Homo sapiens), P11712; recombinant CYP2C9, luciferin-H conversion; active compounds read high; factor 1 = untreated enzyme, 0 = blocked; activation factor at 5 µM; actives 1.4% (n = 96,000); AID 1024, 2008;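 active = activation factor of 2 or more for CYP2C9 at a 5 µM dose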
# Target sequence (P11712 whole entry, looked up): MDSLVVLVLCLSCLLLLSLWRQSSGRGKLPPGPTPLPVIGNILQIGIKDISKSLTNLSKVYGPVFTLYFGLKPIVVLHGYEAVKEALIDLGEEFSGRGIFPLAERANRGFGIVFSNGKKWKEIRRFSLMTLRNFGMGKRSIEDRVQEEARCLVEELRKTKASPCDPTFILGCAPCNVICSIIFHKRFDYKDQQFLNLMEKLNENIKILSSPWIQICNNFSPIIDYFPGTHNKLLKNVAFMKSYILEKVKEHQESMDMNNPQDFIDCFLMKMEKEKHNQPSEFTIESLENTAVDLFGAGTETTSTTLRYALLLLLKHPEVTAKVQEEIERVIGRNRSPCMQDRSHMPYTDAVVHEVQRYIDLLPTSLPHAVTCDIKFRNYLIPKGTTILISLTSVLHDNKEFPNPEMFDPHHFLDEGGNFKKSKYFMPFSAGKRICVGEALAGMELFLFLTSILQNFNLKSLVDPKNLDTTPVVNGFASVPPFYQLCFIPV
# CYP2C19 inhib: blockers of cytochrome P450 2C19 activity – biochemical, luminescence, ADME assay, primary screen; P33261; CYP2C19 Supersomes, luciferin-H EGE luminescence, 30 min; AID 778, 2007; actives 21% (n = 96,000); inhibition, % at 5 µM;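 active = CYP2C19 inhibition above a set limit at 5 µM in the primary screen, cut at about 50% in these data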
# CYP2C9 inhib: blockers of cytochrome P450 2C9 activity – biochemical, luminescence, ADME assay, primary screen. P11712. CYP2C9 Supersomes, luciferin-H conversion. inhibition, % at 5 µM. actives 20% (n = 96,000). AID 777, 2007;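 active = blocking of liver enzyme CYP2C9 beyond about 50% at 5 µM, limit read from the data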
# Numbers stand for hits; – = inactive; · = not tested or not shown.
SMILES,sEH inh,sEH act,CYP2C19 activ,CYP2C9 activ,CYP2C19 inhib,CYP2C9 inhib
Cn1c(=O)oc2cc(S(=O)(=O)N3CCC(C(=O)NCC4COc5ccccc5O4)CC3)ccc21 (stereo not drawn),–,–,–,–,–,–
Cc1noc(NS(=O)(=O)c2ccc(NC(=O)CCCOc3ccc(Cl)cc3Cl)cc2)c1C,–,–,·,·,·,·
COC(=O)CSc1nc2ccccc2c(=O)n1C,–,–,–,–,–,–
Nc1c(S(=O)(=O)c2cc(Cl)ccc2Cl)c2nc3ccccc3nc2n1CCN1CCOCC1,–,–,–,–,79,96
c1cncc(-c2nc(NCc3ccco3)c3ccccc3n2)c1,–,–,–,–,–,62.1
CCOc1cc(CNc2ccc(N(C)C)cc2)cc(Br)c1OCC(=O)NC(C)(C)C,–,–,–,–,96.0,95.8
COc1ccc(CN(C(=O)c2cnccn2)C(C(=O)NC(C)(C)C)c2cc(OC)c(OC)c(OC)c2)cc1 (stereo not drawn),–,–,·,·,·,·
COc1ccc(-c2nnc3sc(COc4ccc(C)cc4)nn23)cc1,–,–,–,–,–,–
Cc1ccc(NC(=O)C2CCN(S(=O)(=O)c3c(C)n[nH]c3C)CC2)nc1,·,·,–,–,–,–
Cc1csc(NC(=O)C2CCCN(S(=O)(=O)c3cnc[nH]3)C2)n1 (stereo not drawn),·,·,–,–,–,–
Cc1nc(N)sc1-c1csc(Nc2ccccn2)n1,–,–,–,–,–,61
Cc1ccccc1OCCCN1CCCC1,–,–,–,–,–,–
CCN(Cc1ccccc1)C(=O)CCCOc1ccccc1,–,–,–,–,73,–
CC(C)Cc1nc(N2CCN(C(=O)c3ccco3)CC2)c(C#N)c2c1CCC2,–,–,–,–,99,98
CN(C)c1ncc(C(=O)O)cn1,·,·,–,–,–,–
CCOc1cc(CNC2CCCC2)cc(Cl)c1OCc1ccccc1,–,–,–,–,76,–
COc1ccc(S(=O)(=O)Nc2ccc(NC(C)=O)cc2)cc1,–,–,–,–,97,90
CCOC(=O)N1CCN(C(=O)CN(c2ccc(OC)cc2)S(C)(=O)=O)CC1,–,–,·,·,·,·
CCOc1ccc(-c2nc(C#N)c(N3CCCCCC3)o2)cc1,–,–,–,–,–,76
CCCCSc1nnc(-c2c[nH]c3ccccc23)n1C,·,·,–,–,56,–
Cn1cnnc1SC1CCCCC1NS(=O)(=O)c1ccc(Cl)cc1 (stereo not drawn),–,–,·,·,·,·
CC1CCc2nc3ccc(S(=O)(=O)N4CCC(C(=O)N5CCCCC5)CC4)cc3c(C(=O)O)c2C1 (stereo not drawn),–,–,–,–,–,–
NC1=NC(=O)/C(=C\c2cccs2)S1,–,–,–,–,–,–
COC(=O)c1cccc(COC(=O)c2ccc(N(C)C)cc2)c1,–,–,·,·,·,·
CN(Cc1ccccc1)S(=O)(=O)c1ccc(NS(=O)(=O)Cc2ccccc2)cc1,–,–,–,–,94,94
SMILES,sEH inh,sEH act,CYP2C19 activ,CYP2C9 activ,CYP2C19 inhib,CYP2C9 inhib
CCOC(=O)c1nnn(-c2nonc2N)c1-c1ccc(OCC)cc1,–,–,–,–,99.2,88.8
CC(C)C1CC(O)(C2(O)CCCCC2)ON1 (stereo not drawn),·,·,–,–,–,–
Cc1[nH]c2ccccc2c1/C=N/Nc1nc(Nc2ccc(F)cc2)nc(N2CCOCC2)n1,–,–,–,–,–,–
CCCCc1ccc(-c2c(C#N)c(N)nc3c2CCCC3)s1,–,–,–,–,–,–
Cc1cccc2c1nc(-c1ccccc1)n1nnnc21,·,·,–,–,–,–
O=C(Cc1c(F)cccc1Cl)N1CCCC1,–,–,–,–,–,–
CCCC(C)C(=O)N(Cc1ccccc1)c1ccccn1 (stereo not drawn),–,–,–,–,66.7,50.8
O=C(NC(NNc1ccc([N+](=O)[O-])cc1)(C(F)(F)F)C(F)(F)F)c1ccccc1Cl,–,–,–,–,–,53.4
CCC(C)c1cc(S(=O)(=O)N2CCOCC2)ccc1OC (stereo not drawn),–,–,–,–,69,–
CCCN1C(=O)c2ccccc2NC1c1cc(OC)c(OC)c(OC)c1 (stereo not drawn),–,–,·,·,·,·
COc1ccc(N2CCN(C(=O)C(C)(C)Oc3ccc(Cl)cc3)CC2)cc1,–,–,–,–,73.8,89.8
CCOc1cc(/C=C2\C(=O)N(c3nc(-c4ccc(Br)cc4)cs3)N=C2c2ccccc2)ccc1O,–,–,–,–,–,87
COc1ccc(CNC(=O)COC(=O)c2cnccn2)cc1,–,–,–,–,64.4,–
CCC(=O)c1ccc(OCc2ccc(C(=O)OC)cc2)c(OC)c1,–,–,–,–,–,–
CCOC(=O)C1=C(N)n2c(s/c(=C\c3cccnc3)c2=O)=C(C(=O)OCC)C1c1cccnc1 (stereo not drawn),·,·,–,–,63,70
CCOCCCNC(=O)C(NC(=O)c1ccc(=O)[nH]c1)c1ccccc1 (stereo not drawn),–,–,–,–,–,–
O=C(Nc1ccc(Cc2ccncc2)cc1)c1ccc(Br)o1,–,–,–,–,87,97
COc1ccc(OC)c(N2C(=O)CC(C(C)c3ccccc3)C2=O)c1 (stereo not drawn),–,–,–,–,66,–
C/C(CC(=O)NCc1ccco1)=N\NC(=O)C(c1ccccc1)c1ccccc1,–,–,–,–,–,51
CNC(=O)Nc1ccccc1NC(=O)NC,–,–,–,–,–,–
O=C(c1cnc(-c2ccccc2)s1)c1ccc(Cl)cc1Cl,–,–,–,–,56.8,–
O=C(Nc1ccccc1C(=O)OCC(=O)N1CCc2ccccc2C1)c1ccco1,–,–,–,–,65,87
CC(C)Oc1ccc(NC(=O)c2ccncc2)cc1,–,–,–,–,86.6,89.8
O=C(OCCN1C(=O)CCC1=O)c1ccc(S(=O)(=O)N2CCCCC2)cc1,–,–,–,–,–,–
CCCCCC(=O)N1CCN(CCN=CC2=C(O)CC(c3cccs3)CC2=O)CC1 (stereo not drawn),–,–,–,–,–,–
O=C(CSc1nnc(-c2ccccc2)o1)c1nnc(-c2ccccc2)o1,·,·,–,–,–,74.5
O=C(Nc1ccccc1)C1CCN(C(=O)c2ccccc2)CC1,–,–,–,–,–,–
O=C(C(c1ccccc1)c1ccccc1)N1CCCc2ccccc21,–,–,·,·,·,·
CCOc1ccc(N2C(=O)CC(n3nc(C)cc3C)C2=O)cc1 (stereo not drawn),–,–,·,·,·,·
